Laboratory results: the supplement of paper PMC3545927
The list shows a part of the results. The true hit rate is not given.

Target: furin, P09958
Test: furin cleavage Z-score vs untreated control; higher = more cleavage, active = 3.5 or more, inactive = 1 or less, 8 variable residues between constant flanks
Method in brief: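 Sequencing of released DNA, tagged with adapters by PCR, gave read counts used as abundance. That DNA was freed when purified furin cut N-terminally bead-bound 8-mer peptides fused to a cDNA oligonucleotide, in 0.01 ml reactions at 1:10 enzyme:substrate in 50 mM HEPES pH 7.5 with CaCl2 and NaCl, lasting 7.5, 15 or 30 min. The cleavage Z-score was the lowess-adjusted log count versus furin-free reactions, scaled by median absolute deviation.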

furin, P09958, sequence (P09958 whole entry): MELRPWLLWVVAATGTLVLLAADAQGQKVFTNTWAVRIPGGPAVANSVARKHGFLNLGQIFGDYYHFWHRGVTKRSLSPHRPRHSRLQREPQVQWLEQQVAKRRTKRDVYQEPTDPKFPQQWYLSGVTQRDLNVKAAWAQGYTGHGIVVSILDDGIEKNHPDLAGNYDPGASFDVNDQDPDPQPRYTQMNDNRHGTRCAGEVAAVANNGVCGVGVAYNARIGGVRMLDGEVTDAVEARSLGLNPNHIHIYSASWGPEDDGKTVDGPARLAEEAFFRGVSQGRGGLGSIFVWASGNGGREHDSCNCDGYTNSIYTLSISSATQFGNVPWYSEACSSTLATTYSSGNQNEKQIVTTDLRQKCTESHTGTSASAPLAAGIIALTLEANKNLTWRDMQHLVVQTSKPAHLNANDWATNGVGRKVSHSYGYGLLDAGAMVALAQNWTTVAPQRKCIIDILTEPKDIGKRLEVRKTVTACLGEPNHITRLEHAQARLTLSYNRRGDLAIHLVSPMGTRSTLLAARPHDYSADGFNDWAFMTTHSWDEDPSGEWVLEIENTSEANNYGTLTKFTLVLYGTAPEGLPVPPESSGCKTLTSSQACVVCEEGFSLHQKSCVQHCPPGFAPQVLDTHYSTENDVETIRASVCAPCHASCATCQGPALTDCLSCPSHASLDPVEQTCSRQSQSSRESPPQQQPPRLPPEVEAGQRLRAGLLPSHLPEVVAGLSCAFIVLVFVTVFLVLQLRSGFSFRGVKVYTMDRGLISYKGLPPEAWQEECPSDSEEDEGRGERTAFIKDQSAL

Sequence | furin cleavage Z-score (7.5 min) | furin cleavage Z-score (15 min) | furin cleavage Z-score (30 min)
CATTFCSGSWAGNASASA [HC1867] | 0.273 (inactive) | 0.134 (inactive) | -0.205 (inactive)
CALTTSQTLLAGNASASA [HC1061] | -1.15 (inactive) | 0.0331 (inactive) | 0.232 (inactive)
CAIYGACYSIAGNASASA [HC1594] | 0.0718 (inactive) | 0.563 (inactive) | -0.201 (inactive)
CARGLLGCIIAGNASASA [HC679] | -0.71 (inactive) | -0.595 (inactive) | -1.08 (inactive)
CAVHSRASRDAGNASASA [FS-205] | 6.86 (active) | 6.96 (active) | 4.81 (active)
CARLARASRDAGNASASA [FS-1606] | 6.41 (active) | 5.81 (active) | 5.23 (active)
CAEVPCHNPSAGNASASA [HC2381] | -0.125 (inactive) | 0.398 (inactive) | -1.22 (inactive)
CALPEAGRRSAGNASASA [FS-1462] | -0.222 (inactive) | -0.673 (inactive) | -1.48 (inactive)
CAYLNRGRRSAGNASASA [FS-1504] | 8.94 (active) | 11.8 (active) | 8.66 (active)
CASGYRGRRSAGNASASA [FS-1279] | 10.4 (active) | 9.6 (active) | 8.02 (active)
CASLARGRRSAGNASASA [FS-295] | 9.48 (active) | 9.53 (active) | 7.6 (active)
CASPARLARRAGNASASA [FS-869] | 0.549 (inactive) | 3.9 (active) | 4.41 (active)
CAIPRRHTRSAGNASASA [FS-1015] | 4.95 (active) | 4.88 (active) | 4.46 (active)
CAYYHRHTRSAGNASASA [FS-577] | 0.662 (inactive) | 0.71 (inactive) | 1.07
CASPERHTRSAGNASASA [FS-1414] | 9.58 (active) | 9.61 (active) | 8.51 (active)
CALVSRVTRSAGNASASA [FS-363] | 13 (active) | 12.8 (active) | 10.3 (active)
CACYIKARAAAGNASASA [HC1518] | -1.15 (inactive) | -2.21 (inactive) | -1.87 (inactive)
CALETTMRSPAGNASASA [HC761] | -0.168 (inactive) | -1 (inactive) | -1.96 (inactive)
CACDECHSTDAGNASASA [HC818] | 0.0668 (inactive) | -0.316 (inactive) | -1.36 (inactive)
CAVVCCSMSSAGNASASA [HC2097] | -1.16 (inactive) | -0.774 (inactive) | -1.81 (inactive)
CASLDPTFTIAGNASASA [HC893] | -1.06 (inactive) | -1.75 (inactive) | -1.02 (inactive)
CASPARETRSAGNASASA [FS-627] | 5.25 (active) | 8.43 (active) | 6.33 (active)
CAQLRRTTRSAGNASASA [FS-285] | 7.33 (active) | 6.26 (active) | 6.25 (active)
CASPLRQNRSAGNASASA [FS-299] | 0.752 (inactive) | 0.557 (inactive) | 0.444 (inactive)
CAMDARTDRSAGNASASA [FS-1375] | 1.8 | -1.12 (inactive) | 0.78 (inactive)
CAEYVTSTWVAGNASASA [HC2169] | 0.357 (inactive) | 0.186 (inactive) | -1.53 (inactive)

Sequence | furin cleavage Z-score (7.5 min) | furin cleavage Z-score (15 min) | furin cleavage Z-score (30 min)
CAAGAAIGSVAGNASASA [HC1078] | -1.21 (inactive) | 0.457 (inactive) | -0.822 (inactive)
CAEVVTSHWVAGNASASA [HC2215] | -1.58 (inactive) | -0.204 (inactive) | 0.171 (inactive)
CAVRARLLARAGNASASA [HC1624] | -2.8 (inactive) | -0.431 (inactive) | -0.318 (inactive)
CADPTTPLARAGNASASA [HC1564] | -0.242 (inactive) | -3 (inactive) | -1.34 (inactive)
CAAAGRRLARAGNASASA [HC1253] | 4.08 (active) | 4.81 (active) | 4.86 (active)
CAVDCCSMSYAGNASASA [HC2011] | 0.752 (inactive) | -0.617 (inactive) | 0.379 (inactive)
CALAERRVRIAGNASASA [FS-265] | 0.222 (inactive) | 0.166 (inactive) | -2.18 (inactive)
CAFKNRSCRIAGNASASA [FS-768] | -0.201 (inactive) | 0.864 (inactive) | 0.865 (inactive)
CAMHIRRKRIAGNASASA [FS-1235] | 8.17 (active) | 9.27 (active) | 7.92 (active)
CAARIRVKRYAGNASASA [FS-8] | 8.19 (active) | 7 (active) | 8.58 (active)
CARCRRNKRIAGNASASA [FS-1649] | 4.5 (active) | 6.14 (active) | 4.22 (active)
CALILRSKRYAGNASASA [FS-1024] | 9.69 (active) | 10.5 (active) | 10.3 (active)
CADFDSVIDCAGNASASA [HC884] | -0.725 (inactive) | -1.64 (inactive) | -0.179 (inactive)
CAEVYCHRPSAGNASASA [HC2349] | -0.918 (inactive) | 0.00682 (inactive) | -0.904 (inactive)
CAAEECSQHLAGNASASA [HC1663] | 0.467 (inactive) | 0.000249 (inactive) | 1.4
CASRGENCGYAGNASASA [HC1505] | 1.28 | -1.03 (inactive) | -0.54 (inactive)
CALTHPVTKYAGNASASA [HC979] | -1.06 (inactive) | 1.08 | 1.75
CANFISGIQYAGNASASA [HC1044] | -0.934 (inactive) | -0.739 (inactive) | -0.721 (inactive)
CAAICRRKRYAGNASASA [FS-396] | 11.5 (active) | 13.2 (active) | 11.3 (active)
CAANVRRKRYAGNASASA [FS-643] | 12.5 (active) | 13.8 (active) | 11.3 (active)
CAAICGKYLFAGNASASA [HC1630] | 1.25 | -1.22 (inactive) | -0.719 (inactive)
CAFHIRRKRYAGNASASA [FS-651] | 11.7 (active) | 12.5 (active) | 10.9 (active)
CANHVSPTHYAGNASASA [HC1124] | -0.962 (inactive) | 0.0646 (inactive) | -0.575 (inactive)
CAFHIRRKRYAGNASASA [FU9] | 11 (active) | 12.5 (active) | 11.3 (active)
CASRHRVTRYAGNASASA [FS-1489] | 9.37 (active) | 11.3 (active) | 10.7 (active)
